A selection: hits, their analogues and other compounds. The true share with any hit is near 2.7%.
ATXN2 expr inh: reduces ATXN2 reporter expression in HEK-293 cells. HEK-293 ATXN2-luciferase reporter, luminescence, 24 h. Potency, µM (top dose mostly 57 µM), inactives show top-dose activity change, negative = inhibition, most hits filed as inhibitors. 360,000 compounds, 0.72% hits. AID 1745845; also: % is scaled to controls: 0 for no effect and ±100 for the full control effect; nearly all actives have a fitted effect of over 55% in size
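qHTS (up to 57 uM final) was run with 24 h compound exposure of reporter cells at 37 °C. Each well was multiplexed: SteadyGlo luminescence measured ATXN2-luciferase expression after a fluorogenic Gly-Phe-AFC viability readout (25 uM final).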
TGFb SMAD3 inh: inhibitors of TGF-b signaling; Potency, µM (top dose mostly 46.1 µM), for inactives: at the highest dose activity, negative = inhibition, most hits filed as inhibitors; AID 588855; HepG2 CAGA-GFP TGF-b/SMAD3 reporter, GFP fluorescence, 18 h; TGF-beta stimulated, 500 pg/mL final; 410,000 compounds, 1.2% hits; also: % is scaled to controls: 0 for no effect and ±100 for the full control effect; nearly all actives have a fitted effect of over 65% in size
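HEPG2 CAGA-GFP cells (1000/well, DMEM with 1% FBS) were pre-incubated 2 h at 37 degrees C, given compound by pin tool, then stimulated with TGF-beta at 500 pg/mL final for 18 h before per-cell GFP fluorescence imaging.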
S2 tox: reduces viability in counter-screen for ATXN expression inhibitors; Potency, µM (series often up to 56.7 µM), most hits filed as cytotoxic; S2 cells (HEK-293 line with an ATXN2-luciferase reporter) viability, CellTiter-Fluor protease fluorescence, 24 h; 400,000 compounds, 0.49% hits; AID 651635; also: nearly all actives have a fitted effect of over 40% in size
HepG2 tox: HepG2 cytotoxicity, counter-screen for TGF-b inhibitors; HepG2 CAGA-GFP viability, ATP luminescence, 18 h; Potency, µM (doses to about 46.1 µM), without a hit: at the top dose activity change, negative = cytotoxicity, most hits filed as cytotoxic; 410,000 compounds, 0.76% hits; AID 588856
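CellTiter-Glo luminescence gave cytotoxicity after 18 hours at 37 degrees C. The cells were HepG2 CAGA-GFP in 1% FBS DMEM, stimulated with 500 pg/mL TGF-beta after compound addition. %Activity was normalised to no-cell wells (complete cell-killing) and DMSO (no toxicity), and curves were fitted and classified.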
12-LOX inh: blocks human arachidonate 12S-lipoxygenase; P18054; purified 12hLO, xylenol orange hydroperoxide absorbance; Potency, µM (series often up to 108 µM), for inactives: at the top dose activity change, negative = inhibition, most hits filed as inhibitors; 580,000 compounds, 1.1% hits; AID 1671190; also: % is scaled to controls: 0 for no effect and ±100 for the full control effect
Target sequence (P18054 whole entry, looked up): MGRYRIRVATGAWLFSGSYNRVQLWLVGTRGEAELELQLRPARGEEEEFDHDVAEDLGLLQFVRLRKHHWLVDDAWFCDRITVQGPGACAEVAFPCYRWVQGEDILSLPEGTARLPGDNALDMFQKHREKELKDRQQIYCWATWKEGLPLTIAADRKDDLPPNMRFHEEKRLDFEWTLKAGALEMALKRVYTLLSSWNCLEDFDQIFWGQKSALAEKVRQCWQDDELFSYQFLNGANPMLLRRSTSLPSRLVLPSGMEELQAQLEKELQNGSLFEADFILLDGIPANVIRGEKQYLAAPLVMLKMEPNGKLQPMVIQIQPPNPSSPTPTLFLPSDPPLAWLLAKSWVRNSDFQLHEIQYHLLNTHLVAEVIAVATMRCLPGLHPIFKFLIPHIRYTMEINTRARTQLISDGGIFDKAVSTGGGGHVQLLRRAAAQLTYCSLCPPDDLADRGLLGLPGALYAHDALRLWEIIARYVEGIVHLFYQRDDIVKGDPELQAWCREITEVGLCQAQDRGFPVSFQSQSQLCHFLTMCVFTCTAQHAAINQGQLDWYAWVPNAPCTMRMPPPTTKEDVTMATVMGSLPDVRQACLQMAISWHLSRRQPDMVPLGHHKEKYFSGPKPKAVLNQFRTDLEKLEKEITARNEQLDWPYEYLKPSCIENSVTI
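Purified human 12hLO (150 nM final) in 25 mM Hepes, 0.01% Triton X-100, pH 7.0 was preincubated 15 min at room temperature with compound. Then 40 uM arachidonic acid was added, 30 min. Hydroperoxide was read by Fe-XO absorbance ratio 573/405 nm.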
An asterisk follows results filed as active; i = inactive; u = inconclusive; x = no result given; ! = a repeat was not active; [ ] = another dose, or the depositor's remark. Calls follow the shape of the dose curve; as a rule, active = well fitted curve in the direction sought with a large enough effect; inconclusive = small, poorly fitted or top-dose-only effect, or another doubt; inactive = no such curve, though single readings can be large; an effect the other way counts as inactive or inconclusive. Potency is read from the fitted curve at half-maximal effect.

SMILES | ATXN2 expr inh | TGFb SMAD3 inh | S2 tox | HepG2 tox | 12-LOX inh
CCN1C(C(=O)c2ccccc2)=C(OC(=O)c2ccccc2OC)c2ccccc2S1(=O)=O | u | 10µM* | u | 4.47µM* | -14.8%
COCc1cc(=O)[nH]c(SCCS(=O)(=O)c2ccc(Cl)cc2Cl)n1 | 20µM* | u | x | -38.9% | -96.6%
COCCCn1c(C)cc(C(=O)NCCc2noc(-c3ccccc3)n2)c1C | x | x | x | x | -1.1%
Cc1nc2c(cnn2C(C)C)cc1C(=O)N(C)Cc1ccc(Cl)c(Cl)c1 | x | x | x | x | -0.1%
CN1CCN(c2ncnc3sc4c(c23)CCNC4)CC1 | x | x | x | x | 166.0%
Cc1cccc(Nc2c3c(nc4ccccc24)CCC3)c1 | u | u | i | -32.4% | u
COc1cccc2c(NCc3ccccc3)nc(-n3c(N)nc4ccccc43)nc12 | 27.3µM* | x | x | x | u
N#Cc1nc(-c2ccc(S(=O)(=O)N3CCCCCC3)cc2)oc1NCc1ccco1 | x | x | x | x | -1.5%
Cc1ccc(C(=O)/C=C/c2ccc(-c3ccccc3Br)o2)cc1 | x | x | x | x | 1.12µM*
COC(=O)C1=C(C)N(Cc2ccccc2)C(=NCCc2ccccn2)N[C@H]1c1cccc(C(F)(F)F)c1 | 35.5µM* | u | u | -82.7% | u
CCN(CC)c1cc(C)c2cc(NC(=O)/C=C/c3ccccc3Cl)ccc2n1 | 28.2µM* | u | x | -80.5% | u
Cc1ccc(NS(=O)(=O)c2cc([N+](=O)[O-])ccc2NNC(=S)Nc2cccc(Cl)c2)c(C)c1 | -7.8% | u | u | -86.2% | x
Cc1ccc(C)n1NC(=O)c1ccccc1Cl | -13.2% | -3.4% | i | 0.7% | 44.7µM*
CCOc1cc(-c2ccc(C)cc2)nc2ccc(C(=O)NCC(C)O)cc12 (configuration not stated) | x | x | x | x | 10.9%
O=C(c1cc2cc(Cl)ccc2oc1=O)N1CCc2ccccc2C1 | x | x | x | x | -3.0%
CCN1CCN(c2oc(-c3ccc(Cl)cc3)nc2C#N)CC1 | x | x | x | x | -4.9%
NCCC(=O)O | x | x | x | x | 4.0%
CCc1ccccc1NC(=O)N1CCCC(Cn2cnc3cccnc32)C1 (configuration not stated) | x | x | x | x | 13.2%
O=C1ON=C(c2cccc([N+](=O)[O-])c2)/C1=C/c1ccc(O)cc1 | u | u | u | -23.5% | 7.94µM*
O=C1NC[C@@H](CCCCN2C[C@H](Cc3ccccc3)N(CC3CCCCC3)C(=O)C2=O)N(CC2CCCCC2)C1=O | -7.9% | x | 14.1µM* | x | 61.7%
O=C(c1cccc(-n2cnnc2)c1)N(Cc1ccc2[nH]ccc2c1)C1CC1 | x | x | x | x | 10.2%
COc1ccc(OC)c(NC(=S)NCCSc2ccc(C)cc2)c1 | 17.1% | u | i | -35.0% | u
O=c1oc2cc(OS(=O)(=O)c3ccccc3)ccc2cc1-c1ccccc1 | x | x | x | x | 11.0%
O=C(c1ccoc1)N1CCN(c2cc(-c3ccco3)nc3cc(-c4ccccc4)nn23)CC1 | 25.1µM* | u | u | -12.6% | u
O=C(O)c1ccccc1-c1c2cc(I)c(=O)c(I)c-2oc2c(I)c(O)c(I)cc12 | -23.8% | 30.8% | 4.47µM* | -13.2% | 35.5µM*!
SMILES | ATXN2 expr inh | TGFb SMAD3 inh | S2 tox | HepG2 tox | 12-LOX inh
O=C(NCCN1C(=O)S/C(=C\c2ccc(Cl)c([N+](=O)[O-])c2)C1=O)C1=COCCO1 | u | 17.8µM* | x | 22.4µM* | u
COc1ccc(OC)c2nc3c(C(=O)NCCN(C)C)cccc3nc12 | u | u | u | -42.4% | -6.3%
CN(CCc1noc(C(=O)NCc2ccccc2)n1)C(=O)Nc1ccc(F)c(Cl)c1 | x | x | x | x | 8.7%
O=C(Cc1cccs1)Nc1cccc(-c2nc3cc4ccccc4cc3[nH]2)c1 | -35.9% | 11.2µM* | u | -74.1% | u
Cc1ccc2[nH]c(-c3ccccc3)cc2c1 | x | x | x | x | -21.2%
Cc1nc2scc(-c3ccccc3)c2c(=O)n1N=C1C=CC(=O)C=C1 | 8.3%[11.3 µM] | -30.4% | x | -1.3% | 2.82µM*
Cc1ccc2nc(-c3ccc(O)cc3)c(Nc3ccc(Cl)cc3)n2c1 | x | 17.8µM* | x | -82.5% | u
CCCCc1nn2c(=O)cc(CSCC(=O)Nc3ccccc3C)nc2s1 | x | x | x | x | 10.5%
COc1cc(/C=C2/C(=O)NN(c3cccc(F)c3)C2=O)ccc1OC(=O)c1ccco1 | 14.4% | u | i | -57.3% | 44.7µM*
COc1ccccc1NC(=O)c1c(C)cc(C)nc1SCC(=O)Nc1cccc(C)c1 | -18.6% | 10µM* | u | -21.2% | -8.4%
COc1ccc(Cl)cc1S(=O)(=O)Nc1ccc2c(c1)n(C)c(=O)n2C | 47.6% | -18.6% | i | 20µM*! | u
COc1cc(Nc2c(C#N)cnc3c(OC)cccc23)cc(OC)c1OC | x | x | x | x | 3.16µM*
CCc1ccc(NC(=O)C(CC)Sc2nc3cc4c(cc3c(=O)n2Cc2ccco2)OCO4)cc1 (configuration not stated) | u | 0.0% | u | -42.1% | 0.0%
CC(C)CCC(CCNCc1ccccn1)c1ccc2c(c1)OCO2 (configuration not stated) | x | u | u | 15.8µM* | u
COc1ccc(-c2n[nH]c(C)c2-c2cscn2)c(O)c1 | 0.6% | -0.6% | i | -3.2% | -2.2%
O=C(CSc1nc(-c2ccccc2)[nH]c1-c1ccccc1)Nc1ccc2c(c1)OCCO2 | u | u | x | 10µM* | -0.4%
CCOc1cc(C=C(C(=O)OC)C(=O)OC)ccc1OCc1ccc([N+](=O)[O-])cc1 | 31.6µM* | 12.6µM* | u | -52.1% | 0.0%
C[C@@H]1CN([C@@H](C)CO)S(=O)(=O)c2ccc(Br)cc2O[C@H]1CN(C)Cc1ccccc1F | u | u | u | -111.1% | -8.0%
O=C(Nc1cccc(Br)c1)c1cc2ccc(O)cc2oc1=O | x | x | x | x | -4.0%
CCOC(=O)c1cnc2c(C)cccc2c1Nc1cccc([N+](=O)[O-])c1 | x | x | x | x | -5.9%
CCN1CCN(c2ccc(S(=O)(=O)N3CCCCC3)cc2NC(=O)C(C)Oc2ccc(F)cc2)CC1 (configuration not stated) | 7.7% | 11.5% | u | 8.9% | 44.7µM*
CCN(CC)C1=NC(=O)C(CC(=O)Nc2cccc(C(=O)NCCc3ccccc3OC)c2)S1 (configuration not stated) | x | x | x | x | 1.12µM*
COc1ccc(S(=O)(=O)N2CC(=O)Nc3ccccc32)cc1Cl | -2.0% | 16.0% | i | -4.7% | 6.31µM*
COc1ccc(CNC(=O)C2CCN(C(=O)c3ncn4c3COC(c3ccccc3)C4)CC2)cc1 (configuration not stated) | x | x | x | x | 13.1%
O=C(O)c1cc(Cl)c(I)c(Cl)c1 | x | x | x | x | 0.6%
